Screens (PubChem BioAssay)
Rows were chosen to be rich in hits. Some 11% of all compounds tested hit in one or more screens of this group.
INS promoter inh = inhibitors of insulin promoter-driven GFP, primary screen, imaging, TRM-6 cells (human fetal islet line), eGFP reporter, cell count; reporter expression induced with tamoxifen; inhibition, % at 2 µM; actives 0.9% (n = 130,000);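 active = inhibition above the mean plus 3 SD, with well images judged a real hit on visual review, cut at about 60% in these data, passing the limit was not always enough; inconclusive = inhibition over the cutoff but images rejected on review; inactive = inhibition not above the cutoff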
L major viab = Leishmania major promastigote growth inhibition, primary screen; inhibition, % at 10 µM; actives 9% (n = 200,000); Leishmania major promastigotes, resazurin fluorescence viability; in the data active = inhibition above about 50%;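 also: promastigotes grown with compound for 44 hours at 28 °C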
WT yeast gro inh = growth inhibition of WT strain, primary screen, mitochondrial fusion inhibitor project, WT and mutant strains, chemical genetic | inhibition, % at 10 µM | AID 1362, 2008 | mitochondrial fusion phenotypic screen | actives 2.1% (n = 190,000); in the data active = inhibition above about 58%; tested in S. cerevisiae
Autophagy mod = autophagy modulators in MEF cells, primary screen, imaging, high-content, MEF GFP-LC3; AID 463193, 2010; MEF GFP-LC3 puncta imaging; test concentration mostly 10 µM; calls only at 10 µM (by protocol); actives 0.98% (n = 190,000);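 active = percentage of spot-positive cells more than 3 SD above its plate mean, without a fluorescence outlier flag or 80% toxicity; inconclusive = no clear call, values can overlap the other calls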;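 also: spot-positive cell cutoff set from DMSO-treated cells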
Insulin prom up = insulin promoter activators in MIN6 cells, imaging, high-content screening, mouse beta cells; MIN6 insulin promoter-GFP reporter; hits give high values; z-score at 5 µM; actives 0.3% (n = 190,000); AID 1625, 2009;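 active = z-score above 3 at 5 µM with at least 500 cells counted in the well; inconclusive = wells under 500 cells, flagged as cytotoxic or low count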
Numbers without * were called inactive; i = inactive; u = inconclusive; x = not tested or not shown; + = active, no number.

SMILES	INS promoter inh	L major viab	WT yeast gro inh	Autophagy mod	Insulin prom up
O=C(COc1c(Br)cc(Br)c2cccnc12)N1CCc2ccccc2C1	8	-4	65*	i	-0.8
CCCc1sc(N/N=C/c2ccccn2)nc1-c1ccc(Br)cc1	59	97*	65*	i	x
COc1ccc(OC2C(=O)N(Cc3ccc4c(c3)OCO4)C2c2sccc2C)cc1 (stereo not given)	x	92*	0	i	-1.1
COCCn1c(/C=C/c2ccccc2)nc2ccccc21	x	16	23	i	-0.59
CC(=O)c1cccc(NC(=O)CN(C)Cc2ccc(OC(F)F)cc2)c1	x	x	x	x	0.14
O=C(Nc1cccc(-c2nc3cccnc3s2)c1)C1c2ccccc2Oc2ccccc21	-15	-7	-6	i	0.25
COCCNC(=O)c1ccc(-n2c(SCc3ccncc3)nc3ccccc3c2=O)cc1	x	-1	-3	i	0.31
Cc1nn(C(C)(C)C)c(OC(=O)c2cccs2)c1Sc1ccccc1	56	2	83*	i	x
Cc1ccc(-c2nc3c(c(=O)[nH]c(=O)n3CC(C)C)n2CC(C)C)cc1[N+](=O)[O-]	x	24	33	i	-0.88
O=C(COc1ccc(C(=O)c2ccccc2)cc1)NCC(=O)Nc1ccccc1Br	-3	62*	4	i	0.61
COc1ccc(CNC(=S)Nc2ccccc2-c2ccccc2)cc1	x	24	48	i	0.4
COc1cc(OC)c2c(c1)C(=O)c1cc(OC)cc(OC)c1C2=O	x	-3	87*	i	0.22
Cc1ccc(S(=O)(=O)N(C)CC(O)Cn2c3ccccc3c3ccccc32)cc1 (stereo not given)	-54	8	52	i	0.59
CCOc1ccc(C(=O)NC(=S)Nc2cccc(NC(=O)c3ccco3)c2)cc1[N+](=O)[O-]	x	21	-8	i	0.43
Nc1cc(=O)[nH]c(SCc2cccc(Cl)c2)n1	6	3	-7	i	-0.04
Cc1cc(-c2csc(N)n2)c(C)n1C	-17	6	-2	i	0.35
CCOC(=O)c1c(NC(=O)C2COc3ccccc3O2)sc2c1CC(C)(C)NC2(C)C (stereo not given)	x	99*	48	i	0.26
COc1ccccc1NC(=O)C1=C(C)Nc2ncnn2C1c1ccccc1C (stereo not given)	-19	9	-6	i	0.28
COc1ccccc1NS(=O)(=O)c1cccc(C(=O)OCc2nc3ccccc3s2)c1	8	90*	37	i	0.1
c1ccc2c(-c3nc(-c4ccncc4)no3)cccc2c1	11	-1	54	i	-0.17
CC(C)C1S/C(=N/N=C/c2ccco2)NC1=O (stereo not given)	-43	-9	33	i	3.2*
Cc1ccc(NC(=S)N/N=C2\CC(C)(C)Oc3ccc(O)cc32)cc1	12	-9	7	i	0.08
COc1ccc(NC(=O)COC(=O)c2ccc(S(=O)(=O)N(C)c3ccccc3OC)cc2)cc1OC	17	27	-3	i	0.97
CC/C(=N\O)c1c(O)c2c(n(-c3ccccc3)c1=O)CCCC2	38	-7	-11	i	0.28
Cc1ccc(-c2cn(-c3ccccc3)c(SCC(=O)NC3CCS(=O)(=O)C3)n2)cc1C (stereo not given)	-24	86*	-19	i	-0.26
SMILES	INS promoter inh	L major viab	WT yeast gro inh	Autophagy mod	Insulin prom up
CC(=O)c1ccc(N2CCN(C(=O)C3(S(=O)(=O)c4ccc(Cl)cc4)CC3)CC2)cc1	-43	3	-3	i	-1.5
Cc1ccc(NNC(=O)c2ccc(Cl)cc2)nn1	x	x	x	x	2.2
CCC(=O)Nc1ccc(C(=O)CSc2nnc(-c3ccc(NS(=O)(=O)CC)cc3)o2)cc1OC	x	x	x	x	-0.32
CCOC(=O)c1sc(/N=C/c2c(C)[nH]n(-c3ccccc3)c2=O)c(C#N)c1C	x	-3	77*	i	x
CCOc1cc(CNCc2ccccn2)cc(Cl)c1OCC	-20	2	-33	i	x
Cn1cc(Cl)c(C(=O)Nc2cnn(Cc3ccc(F)cc3)c2)n1	17	99*	12	i	0.1
CN(C)S(=O)(=O)c1ccc(NC(=O)c2c(F)cccc2Cl)cc1	26	4	-2	i	-0.15
CCOC(=O)C(C)/C(C)=N/NC(N)=S (stereo not given)	-25	61*	14	i	0.68
COc1ccc2c(c1)C1=C(CC2)C(c2ccc(C)cc2)NC(=S)N1 (stereo not given)	-29	34	80*	i	x
Cc1[nH]c2ccc3c(ncn3CCC#N)c2c1C	11	0	2	i	0.16
COc1ccc2c(c1)CCc1c-2n[nH]c1C(=O)O	-22	13	72*	i	-0.52
Cc1ccc(N(C(=O)C2CCC(=O)N2)C2(C(=O)NC3CCCC3)CCCCC2)cc1 (stereo not given)	39	-6	3	i	x
O=C(NCc1cn(-c2ccccc2)nc1-c1ccccc1)c1cccc([N+](=O)[O-])c1	x	25	20	i	x
Cc1cc(C(=O)Nc2nc(-c3ccccn3)cs2)ccc1[N+](=O)[O-]	x	100*	62*	i	-1.5
Cc1cc(C)n2nc(SCc3nnc(-c4ccccc4Br)o3)nc2n1	17	-5	-10	i	0.16
CCCn1c(SCC(=O)NC2CCCCC2)nnc1-c1ccncc1	-25	-6	-1	i	3.1*
COCCCNC(=O)Nc1ccc(Br)cc1Cl	66	-7	10	i	0.53
COc1cccc(CNc2ccc(N3CCCCC3)cc2)c1OC	-46	100*	5	i	x
CC1CCc2c(sc3nc(CN4CCN(S(=O)(=O)c5ccccc5[N+](=O)[O-])CC4)[nH]c(=O)c23)C1 (stereo not given)	x	1	-4	i	0.07
Cc1ccc(-n2c(C)nc3oc4ccccc4c(=O)c3c2=O)cc1	9	14	-10	i	3.9*
CC(C)CC1(C)NC(=O)N(CC(=O)Nc2cccc(S(=O)(=O)N(C)c3ccccc3)c2)C1=O (stereo not given)	-32	21	-4	i	-1.4
CCOC(=O)c1c(NC(=O)CSc2nnc(-c3cccnc3)n2Cc2ccco2)sc(C)c1C	x	53*	0	i	-2.4
COc1ccccc1/C=C/CN1CCN(c2ccccc2)CC1	0	9	-12	i	1
CC1CCCCC1NC(=O)CN(C)S(=O)(=O)c1cccc2cccnc12 (stereo not given)	x	x	x	x	-0.25
Nc1ccc2nc(SCC(=O)N3CCOCC3)sc2c1	80*	4	9	i	1.2
SMILES	INS promoter inh	L major viab	WT yeast gro inh	Autophagy mod	Insulin prom up
COc1cc(C=C(c2nc3ccccc3s2)c2nc3ccccc3s2)ccc1O	-123	97*	55	i	1.1
CCCCN1CNC(=S)N(Cc2ccccc2)C1	-17	-6	11	i	0.5
O=C(Nc1ccsc1C(=O)NC1CC1)c1ccccc1	85*	12	-3	i	0.07
N#C/C(=C\c1ccc(N2CCOCC2)o1)c1ccccc1	x	18	2	i	x
COc1ccc(CNC(=O)CN(Cc2ccc(Cl)cc2)S(=O)(=O)c2ccccc2)cc1	-55	12	0	i	x
O=C(NC(Cc1ccc2c(c1)OCO2)C(=O)N1CCCC1C(=O)O)c1ccccc1 (stereo not given)	87*	-3	6	i	1.4
